Most compounds without a hit are left out; they make up all but 2.4% or so of the library.
Anesthetic bind: candidate novel general anesthetic via apoferritin binding; apoferritin/1-aminoanthracene competitive binding, fluorescence; Potency, µM (titrated, usually from 77.5 µM), most hits filed as inhibitors; P02791; 0.074% of 350,000 active; also: nearly all actives have a fitted effect of over 20% in size
Target sequence (P02791 2-175 limits assumed): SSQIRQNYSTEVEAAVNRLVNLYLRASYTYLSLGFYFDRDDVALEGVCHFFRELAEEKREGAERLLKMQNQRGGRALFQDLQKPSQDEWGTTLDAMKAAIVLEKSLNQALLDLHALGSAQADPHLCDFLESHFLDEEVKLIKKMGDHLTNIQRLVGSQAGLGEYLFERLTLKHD
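Horse-spleen apoferritin (10 uM) in 50% saturated 1-aminoanthracene in PBS was incubated 10 min at room temperature with compound. Fluorescence (ex 380, em 535 nm) was normalized to free and bound 1-AMA, with concentration-response fitted by a four-parameter Hill equation.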
TGFb SMAD3 inh: blocks TGF-b signaling; Potency, µM (doses to about 46.1 µM), usual class: inhibitors; HepG2 CAGA-GFP TGF-b/SMAD3 reporter, GFP fluorescence, 18 h; TGF-beta stimulated, 500 pg/mL final; 1.2% of 410,000 active; AID 588855; also: nearly all actives have a fitted effect of over 65% in size
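Cell-based qHTS in HEPG2 carrying a CAGA-GFP Smad reporter; compounds added before 500 pg/mL final TGF-beta, 18 h incubation at 37 degrees C, GFP fluorescence quantified per cell by imaging cytometry.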
HepG2 tox-1: HepG2 cytotoxicity, counter-screen for TGF-b inhibitors; HepG2 CAGA-GFP viability, ATP luminescence, 18 h; Potency, µM (highest dose often 46.1 µM), hits mostly cytotoxic; 0.76% of 410,000 active
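CellTiter-Glo luminescence gave cytotoxicity after 18 hours at 37 degrees C. The cells were HepG2 CAGA-GFP in 1% FBS DMEM, stimulated with 500 pg/mL TGF-beta after compound addition. %Activity was normalised to no-cell wells (complete cell-killing) and DMSO (no toxicity), and curves were fitted and classified.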
ATXN viability: viability counter-screen for ATXN expression inhibitors | S2 cells (HEK-293 line with an ATXN2-luciferase reporter) viability, CellTiter-Fluor protease fluorescence, 24 h | Potency, µM (top dose mostly 56.7 µM), most hits filed as cytotoxic | 0.49% of 400,000 active | AID 651635; also: nearly all actives have a fitted effect of over 40% in size
ATXN2 expr inh: ATXN2 expression inhibition; HEK-293 ATXN2-luciferase reporter, luminescence, 24 h; Potency, µM (titrated, usually from 57 µM), hits mostly inhibitors; 0.72% of 360,000 active; AID 1745845; also: nearly all actives have a fitted effect of over 55% in size
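qHTS (up to 57 uM final) was run with 24 h compound exposure of reporter cells at 37 °C. Each well was multiplexed: SteadyGlo luminescence measured ATXN2-luciferase expression after a fluorogenic Gly-Phe-AFC viability readout (25 uM final).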
TGFb confirm: TGF-b pathway inhibition, cherry-pick retest. shares compounds with TGFb SMAD3 inh. HepG2 CAGA-GFP TGF-b reporter, GFP fluorescence, 18 h; cells stimulated with TGF-beta, 500 pg/mL. Potency, µM (titrated, usually from 46.1 µM), most hits filed as inhibitors. 63% of 1,600 active; also: nearly all actives have a fitted effect of over 65% in size
HepG2 tox-2: HepG2 cytotoxicity, TGF-b inhibitor counterscreen. 27% of 1,600 active. Potency, µM (doses to about 46.1 µM), most hits filed as inhibitors. shares compounds with TGFb SMAD3 inh. HepG2 CAGA-GFP viability, ATP luminescence, 18 h; cells stimulated with TGF-beta, 500 pg/mL. AID 720535; also: nearly all actives have a fitted effect of over 70% in size
TGFb CCL64 inh: orthogonal confirmation of TGF-b inhibitors in CCL64 cells | shares compounds with TGFb SMAD3 inh | CCL64 CAGA-GFP reporter, TGF-b stimulated, GFP fluorescence, 18 h | Potency, µM (top dose mostly 46.1 µM), most hits filed as inhibitors | 41% of 1,600 active; also: nearly all actives have a fitted effect of over 65% in size
TGFb COP inh: TGF-b inhibition validated with COP promoter; Potency, µM (top dose mostly 46.1 µM), most hits filed as inhibitors; AID 720537; HepG2 COP-GFP TGF-b reporter, GFP fluorescence, 18 h; cells stimulated by added recombinant TGF-beta; shares compounds with TGFb SMAD3 inh; 3% of 1,600 active; also: nearly all actives have a fitted effect of over 70% in size
Large screens that a line does not name were inactive (follow-up assays come after a bar, where shown). Calls follow the shape of the dose curve; as a rule, active = well fitted curve in the direction sought with a large enough effect; inconclusive = small, poorly fitted or top-dose-only effect, or another doubt; inactive = no such curve, though single readings can be large; an effect the other way counts as inactive or inconclusive.

C=Cc1ccc(Cn2c(C(=O)O)c(CNCCc3ccco3)c3ccc(C)cc32)cc1	TGFb SMAD3 inh inconclusive (no result: ATXN viability)
Cc1cccc(N2CCN(C(=O)CCCSc3nc4ccccc4[nH]3)CC2)c1C	TGFb SMAD3 inh inconclusive | TGFb confirm inconclusive | HepG2 tox-2 inconclusive | TGFb CCL64 inh 13µM | TGFb COP inh inactive
NC(=S)N/N=C\c1c(OCc2ccccc2Cl)ccc2ccccc12	TGFb SMAD3 inh 6.3µM, ATXN2 expr inh inconclusive | TGFb confirm 5.8µM | HepG2 tox-2 inconclusive | TGFb CCL64 inh 8.2µM | TGFb COP inh inactive
Cn1c(NCC2CCCCC2)nc2cc(-c3ccsc3)sc2c1=O	TGFb SMAD3 inh inconclusive (no result: Anesthetic bind) | TGFb confirm 23µM | HepG2 tox-2 inconclusive | TGFb CCL64 inh inconclusive | TGFb COP inh inactive
CCCCNC1=CC(=O)C(NCCCC)=CC1=O	ATXN viability inconclusive (no result: Anesthetic bind)
COC1=C(Nc2ccccc2OC)C(=O)c2ccccc2C1=O	none
CCC(C)CCCCC(=O)N[C@@H](CCN)C(=O)NC(C(=O)N[C@H](CCN)C(=O)N[C@@H]1CCNC(=O)C([C@@H](C)O)NC(=O)[C@@H](CCN)NC(=O)[C@@H](CCN)NC(=O)[C@@H](CC(C)C)NC(=O)[C@H](Cc2ccccc2)NC(=O)[C@H](CCN)NC1=O)[C@@H](C)O (stereo not given in full)	none (no result: Anesthetic bind, TGFb SMAD3 inh, HepG2 tox-1, ATXN viability)
Cc1ccccc1NC(=O)c1cc(C(=O)c2cc(Cl)ccc2O)cn(-c2ccccc2C)c1=O	TGFb SMAD3 inh 7.1µM, ATXN viability inconclusive | TGFb confirm 16µM | HepG2 tox-2 inconclusive | TGFb CCL64 inh 13µM | TGFb COP inh inactive
CC(C)C[C@H]1CNC(=S)N1C[C@H]1CCCN1C[C@H](CC(C)C)N1C[C@H](Cc2ccc(O)cc2)N(CCc2ccccc2)C1=S	TGFb SMAD3 inh 7.1µM, ATXN viability 7.1µM, ATXN2 expr inh inconclusive (no result: Anesthetic bind) | TGFb confirm inconclusive | HepG2 tox-2 21µM | TGFb CCL64 inh 23µM | TGFb COP inh inactive
CC(C)C[C@H]1CNC(=S)N1C[C@H]1CCCN1C[C@H](Cc1ccccc1)N1C[C@H](Cc2ccc(O)cc2)N(CC2CCCCCC2)C1=S	TGFb SMAD3 inh 10µM, ATXN viability 16µM, ATXN2 expr inh inconclusive (no result: Anesthetic bind) | TGFb confirm 18µM | HepG2 tox-2 inconclusive | TGFb CCL64 inh inconclusive | TGFb COP inh inactive
CC(C)CCN1C(Nc2ccccc2)=NC[C@@H]1CC(C)C	none
COc1ccc(NC(=O)C(C)(C)Oc2ccc(Cl)cc2)cn1	ATXN viability inconclusive (no result: Anesthetic bind)
CCS(=O)(=O)c1ncc(Cl)c(C(=O)Nc2ccc(S(=O)(=O)N3CCCC(C)C3)cc2)n1 (stereo not given)	TGFb SMAD3 inh 4.5µM, HepG2 tox-1 4.5µM, ATXN viability 8.9µM, ATXN2 expr inh 8.9µM | TGFb confirm 4.1µM | HepG2 tox-2 5.2µM | TGFb CCL64 inh 2.6µM | TGFb COP inh 7.3µM
CCCCNc1c(-c2ccc(OC)c(SC3CCCCC3)c2)nc2cc(C)ccn12	TGFb SMAD3 inh 20µM, ATXN viability inconclusive, ATXN2 expr inh inconclusive (no result: Anesthetic bind) | TGFb confirm inconclusive | HepG2 tox-2 inconclusive | TGFb CCL64 inh 16µM | TGFb COP inh inactive
N#CC1(c2ccc(F)cc2)CCC(=O)CC1	none (no result: Anesthetic bind, TGFb SMAD3 inh, HepG2 tox-1)
CCOc1ccccc1-n1c(CNc2ccc(F)cc2)nnc1SCC(=O)NCc1ccco1	TGFb SMAD3 inh 8.9µM, ATXN viability inconclusive | TGFb confirm inconclusive | HepG2 tox-2 inactive | TGFb CCL64 inh inactive | TGFb COP inh inactive
CC(C)C[C@H]1CN([C@@H](CC(C)C)CN2CCC[C@@H]2CN2C(=S)NC[C@@H]2Cc2ccc(O)cc2)C(=S)N1CCc1ccccc1	TGFb SMAD3 inh 10µM, ATXN viability inconclusive, ATXN2 expr inh inconclusive (no result: Anesthetic bind) | TGFb confirm 13µM | HepG2 tox-2 inconclusive | TGFb CCL64 inh 16µM | TGFb COP inh inactive
Cc1ccc(-n2cc(C(=O)c3cc(Cl)ccc3O)cc(C#N)c2=O)cc1	TGFb SMAD3 inh inconclusive
O=C(CSc1ncc(-c2ccc(F)cc2)n1Cc1ccco1)Nc1ccc2c(c1)OCO2	TGFb SMAD3 inh inconclusive, ATXN viability inconclusive
CC(C)C[C@H]1CNC(=S)N1C[C@H]1CCCN1C[C@H](Cc1ccc(O)cc1)N1C[C@H](Cc2ccccc2)N(CC2CCCCC2)C1=S	TGFb SMAD3 inh inconclusive, ATXN viability inconclusive, ATXN2 expr inh inconclusive (no result: Anesthetic bind)
Cc1cccc(CCN2C(Nc3ccccc3)=NC[C@@H]2CC(C)C)c1	TGFb SMAD3 inh 6.3µM, ATXN viability inconclusive, ATXN2 expr inh inconclusive (no result: Anesthetic bind) | TGFb confirm 5.2µM | HepG2 tox-2 inconclusive | TGFb CCL64 inh inconclusive | TGFb COP inh inactive
COc1ccc(CCNC(=O)CS(=O)(=O)Cc2nc(-c3cccc(Cl)c3)oc2C)cc1OC	none
Cc1cccc(NCc2ccc(O)c3ncccc23)c1C	Anesthetic bind inconclusive, TGFb SMAD3 inh 11µM | TGFb confirm 10µM | HepG2 tox-2 inactive | TGFb CCL64 inh inconclusive | TGFb COP inh inactive
Cc1cc(-c2cc(F)cc3c2OC(CNC(=O)CCn2cncn2)C3)ccc1F (stereo not given)	none (no result: Anesthetic bind, TGFb SMAD3 inh, HepG2 tox-1, ATXN2 expr inh)
O=C1[C@H]2[C@H]3[C@H](O)[C@H](O)C/C(=N/OCc4ccccc4)[C@H]3CC[C@@H]2C(=O)N1C1CCCCC1	none (no result: TGFb SMAD3 inh, HepG2 tox-1, ATXN viability, ATXN2 expr inh)
COc1ccc(NC(=S)N(CCCN2CCCC2)Cc2cccn2Cc2ccc(Cl)cc2)cc1Cl	TGFb SMAD3 inh 3.2µM, HepG2 tox-1 6.3µM (no result: ATXN viability, ATXN2 expr inh) | TGFb confirm inconclusive | HepG2 tox-2 inconclusive | TGFb CCL64 inh inconclusive | TGFb COP inh inactive
O=C(CCCSc1nc2ccccc2[nH]1)N1CCN(c2ccccc2)CC1	Anesthetic bind inconclusive
CC(C)C[C@H]1CN=C(Nc2ccccc2)N1CCc1ccc(F)cc1	TGFb SMAD3 inh 8.9µM (no result: Anesthetic bind) | TGFb confirm 7.3µM | HepG2 tox-2 inconclusive | TGFb CCL64 inh 18µM | TGFb COP inh inactive
COc1ccc(C2CC(c3c(-c4ccccc4)c4cc(Cl)ccc4[nH]c3=O)=NN2S(C)(=O)=O)cc1OC (stereo not given)	TGFb SMAD3 inh 8.9µM | TGFb confirm inconclusive | HepG2 tox-2 inactive | TGFb CCL64 inh inconclusive | TGFb COP inh inactive
